± gives the standard deviation of the averaged measurements. In all, about 1,600 compounds were measured (“normalized intracellular growth (luminescence, IQM-normalized) in RAW264.7 macrophages”: median about 1, lowest 2% from about 0.43 on). This is one part of a sample in which the lowest values are shown more often than they occur.
System: Salmonella enterica serovar Typhimurium SL1344
Assay: normalized intracellular growth (luminescence, IQM-normalized) in RAW264.7 macrophages (fraction of plate interquartile mean); higher = more bacterial growth (less inhibition)
Details: 10 µM

| SMILES | normalized intracellular growth (time point: T3 (3 h)) | normalized intracellular growth (time point: Tfinal (~6 h)) |
| --- | --- | --- |
| C[C@]12C=CC(=O)C=C1CC[C@@H]1[C@@H]2[C@@H](O)C[C@@]2(C)[C@H]1CC[C@]2(O)C(=O)COC(=O)CCC(=O)O | 1.02 ± 0.016 | 0.815 ± 0.11 |
| CCn1cc(C(=O)O)c(=O)c2cc(F)c(N3CCNC(C)C3)c(F)c21 (stereo not given) | 0.996 ± 0.098 | 0.0187 ± 0.0027 |
| NC(=O)[C@@H]1CCCN1C(=O)[C@H](Cc1c[nH]cn1)NC(=O)[C@@H]1CCC(=O)N1 | 1.02 ± 0.038 | 0.959 ± 0.044 |
| Nc1nc(N)c2nc(CNc3ccc(C(=O)N[C@@H](CCC(=O)O)C(=O)O)cc3)cnc2n1 | 0.994 ± 0.021 | 1.09 ± 0.15 |
| CO/N=C(\C(=O)N[C@@H]1C(=O)N2C(C(=O)O)=C(COC(N)=O)CS[C@H]12)c1ccco1 | 0.994 ± 0.043 | 0.732 ± 0.083 |
| CC1(C)[C@H]2CC[C@]1(CS(=O)(=O)O)C(=O)C2=Cc1ccc(C=C2C(=O)[C@@]3(CS(=O)(=O)O)CC[C@@H]2C3(C)C)cc1 | 0.978 ± 0.028 | 1.17 ± 0.22 |
| CN(C)[C@@H]1C(O)=C(C(N)=O)C(=O)[C@@]2(O)C(O)=C3C(=O)c4c(O)ccc(Cl)c4[C@@](C)(O)[C@H]3C[C@@H]12 | 0.846 ± 0.031 | 0.23 ± 0.02 |
| O=S(=O)(c1cccc2cnccc12)N1CCCNCC1 | 1.02 ± 0.035 | 1.13 ± 0.067 |
| FC(F)(F)COCC(F)(F)F | 0.946 ± 0.09 | 0.9 ± 0.27 |
| COc1ccc(C(=O)c2ccc(C)cc2)c(O)c1 | 1.02 ± 0.028 | 0.926 ± 0.2 |
| C[N+]1(C)[C@@H]2CC[C@H]1C[C@@H](OC(=O)C(O)c1ccccc1)C2 (stereo not given in full) | 0.968 ± 0.056 | 1.06 ± 0.025 |
| O=C(OCc1ccccc1)c1ccccc1 | 0.966 ± 0.057 | 0.928 ± 0.069 |
| O=S(=O)(O)NC1CCCCC1 | 0.688 ± 0.097 | 0.748 ± 0.044 |
| CNC(=N)NCCC[C@H](N)C(=O)O | 1.11 ± 0.029 | 0.921 ± 0.26 |
| CC(O)CC(C)(C)O (stereo not given) | 1.05 ± 0.086 | 0.769 ± 0.19 |
| O=C(O)c1ccc[n+]([O-])c1 | 0.967 ± 0.051 | 1.05 ± 0.023 |
| NC1CCN(c2c(F)cc3c(=O)c(C(=O)O)cn(C4CC4)c3c2Cl)C1 (stereo not given) | 1.49 ± 0.071 | 0.00632 ± 0.00035 |
| CCCNC(C)(C)COC(=O)c1ccccc1 | 0.828 ± 0.083 | 0.1174 ± 0.0011 |
| Cc1oc(=O)oc1CN1CCN(c2cc3c(cc2F)c(=O)c(C(=O)O)c2n3C(C)S2)CC1 (stereo not given) | 1.14 ± 0.069 | 0.0187 ± 0.0013 |
| CCn1cc(C(=O)O)c(=O)c2cnc(N3CCCC3)nc21 | 0.929 ± 0.0075 | 1.04 ± 0.053 |

| SMILES | normalized intracellular growth (time point: T3 (3 h)) | normalized intracellular growth (time point: Tfinal (~6 h)) |
| --- | --- | --- |
| O=C(N[C@H](CO)[C@H](O)c1ccc([N+](=O)[O-])cc1)C(Cl)Cl | 0.927 ± 0.049 | 0.163 ± 0.022 |
| CO/N=C(\C(=O)N[C@@H]1C(=O)N2C(C(=O)OC(C)OC(C)=O)=C(COC(N)=O)CS[C@H]12)c1ccco1 (stereo not given in full) | 1.09 ± 0.063 | 0.977 ± 0.23 |
| CC[C@H]1OC(=O)[C@H](C)C(=O)[C@H](C)[C@@H](O[C@@H]2O[C@H](C)C[C@H](N(C)C)[C@H]2O)[C@](C)(OC)C[C@@H](C)C(=O)[C@H](C)[C@H]2N(CCCCn3cnc(-c4cccnc4)c3)C(=O)O[C@]12C | 1.01 ± 0.086 | 0.0132 ± 0.0042 |
| Cc1cc(-c2ccc(/N=N/c3ccc4c(S(=O)(=O)O)cc(S(=O)(=O)O)c(N)c4c3O)c(C)c2)ccc1/N=N/c1ccc2c(S(=O)(=O)O)cc(S(=O)(=O)O)c(N)c2c1O | 1.06 ± 0.038 | 1.36 ± 0.084 |
| Cc1ccc2c(Br)cc(Br)c(OC(=O)c3ccccc3)c2n1 | 0.944 ± 0.025 | 1.01 ± 0.097 |
| N#Cc1ccc2c(c1)N(CCCN1CCC(O)CC1)c1ccccc1S2 | 1.04 ± 0.014 | 0.869 ± 0.15 |
| O=C(O)CCC(=O)OC[C@@H](NC(=O)C(Cl)Cl)[C@H](O)c1ccc([N+](=O)[O-])cc1 | 0.927 ± 0.048 | 0.178 ± 0.014 |
| FC(F)(Cl)C(F)(F)Cl | 1.02 ± 0.023 | 0.675 ± 0.21 |
| O=C1c2c(O)cc(CO)cc2C(OC2OC(CO)C(O)C(O)C2O)c2cccc(OC3OC(CO)C(O)C(O)C3O)c21 (stereo not drawn) [CASANTHRANOL [cascaroside A shown]] | 0.997 ± 0.016 | 0.857 ± 0.041 |
| Nc1ccc(C(=O)O)cc1 | 1.023 ± 0.0022 | 0.829 ± 0.11 |
| NC(=O)NS(=O)(=O)c1ccc(N)cc1 | 0.98 ± 0.031 | 0.881 ± 0.095 |
| C[C@@H]1CN(c2c(F)c(N)c3c(=O)c(C(=O)O)cn(C4CC4)c3c2F)C[C@H](C)N1 | 1.08 ± 0.037 | 0.0132 ± 0.002 |
| C=C(C)[C@H]1CC=C(C)CC1 | 0.96 ± 0.013 | 1.1 ± 0.098 |
| C[C@H]1c2cccc(O)c2C(=O)C2=C(O)[C@]3(O)C(=O)C(C(N)=O)=C(O)[C@@H](N(C)C)[C@@H]3[C@@H](O)[C@@H]21 | 0.73 ± 0.065 | 0.173 ± 0.025 |
| Cc1cc(C(C)(C)C)c(O)c(C(C)(C)C)c1 | 1.06 ± 0.046 | 0.834 ± 0.12 |
| O=C([O-])C(O)[C@H](O)[C@@H](O)[C@H](O)[C@H](O)CO.O=C([O-])C(O)[C@H](O)[C@@H](O)[C@H](O)[C@H](O)CO.[Ca+2] (stereo not given in full) | 1.04 ± 0.019 | 1.06 ± 0.18 |
| CCCCC/C=C/CCC(=O)N[C@H]1[C@H](Oc2c3cc4cc2Oc2ccc(cc2Cl)[C@@H](O[C@@H]2O[C@H](CO)[C@@H](O)[C@H](O)[C@H]2NC(C)=O)[C@@H]2NC(=O)[C@H](NC(=O)[C@@H]4NC(=O)[C@H]4NC(=O)C(Cc5ccc(c(Cl)c5)O3)NC(=O)[C@H](N)c3ccc(O)c(c3)Oc3cc(O)cc4c3)c3ccc(O)c(c3)-c3c(OC4O[C@H](CO)[C@@H](O)[C@H](O)[C@@H]4O)cc(O)cc3[C@@H](C(=O)O)NC2=O)O[C@H](CO)[C@@H](O)[C@@H]1O (stereo not given in full) [TEICOPLANIN [A(2-1) shown]] | 0.955 ± 0.07 | 1.07 ± 0.065 |
| CCCCCC(C)N (stereo not given) | 0.993 ± 0.077 | 0.979 ± 0.12 |
| CO/N=C(\C(=O)N[C@@H]1C(=O)N2C(C(=O)O)=C(COC(C)=O)CS[C@H]12)c1csc(N)n1 | 0.898 ± 0.017 | 0.178 ± 0.0072 |
| CCCCCCc1ccc(O)cc1O.Nc1c2ccccc2nc2ccccc12 | 0.891 ± 0.014 | 1.07 ± 0.012 |

— the supplement of paper PMC6331611
